Compound activity from PubChem.
The list is not random: actives were taken first. Their share in the collection is about 7.4%.
M1 agonist – M1 muscarinic receptor agonists, primary screen, CHO-M1 cells, Fluo-4 calcium, agonist mode; AID 626, 2007; Muscarinic acetylcholine receptor M1; Fluo-4 calcium fluorescence; active compounds read high; 3% of 64,000 active; B-score at 10 µM;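 active = fluorescence rise, raw or as B-score row- and column-corrected plate score, outside the 99.7% band of its plate's samples, either direction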
M1 antag – antagonists of rat M1 muscarinic receptor; Muscarinic acetylcholine receptor M1 (Rattus norvegicus), P08482; CHO-M1 cells, Fluo-4 calcium, ACh EC80 antagonist mode; active compounds read low; B-score at 10 µM; 3.4% of 64,000 active; AID 628, 2007;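 active = calcium fluorescence response, raw or row-and-column corrected B-score, differing from the plate sample mean either way at a set confidence level, mostly lower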
D1 mod – D1 CRE-luciferase signal change, two-sided – cell-based, HEK293 D1, dopamine EC30, D1 allosteric modulator project, primary screen. B-score at 10 µM. D(1A) dopamine receptor (Homo sapiens), P21728. dopamine EC30 potentiation; actives deviate in either direction. 5.9% of 58,000 active;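 active = luminescence count or its row- and column-corrected plate score outside the 99.7% band of the plate's sample wells, on either side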
FXIa mix inh – FXIa protease inhibitors in compound pools, primary screen, biochemical, 10-compound mixtures. inhibition, % at 5 µM. purified FXIa, fluorogenic substrate, pooled mixtures. 0.19% of 62,000 active. AID 680, 2007. Coagulation factor XI (Homo sapiens), P03951;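 also: each value is inhibition by a whole ten-compound pool holding the compound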
Target sequence (P03951 19-387 limits assumed): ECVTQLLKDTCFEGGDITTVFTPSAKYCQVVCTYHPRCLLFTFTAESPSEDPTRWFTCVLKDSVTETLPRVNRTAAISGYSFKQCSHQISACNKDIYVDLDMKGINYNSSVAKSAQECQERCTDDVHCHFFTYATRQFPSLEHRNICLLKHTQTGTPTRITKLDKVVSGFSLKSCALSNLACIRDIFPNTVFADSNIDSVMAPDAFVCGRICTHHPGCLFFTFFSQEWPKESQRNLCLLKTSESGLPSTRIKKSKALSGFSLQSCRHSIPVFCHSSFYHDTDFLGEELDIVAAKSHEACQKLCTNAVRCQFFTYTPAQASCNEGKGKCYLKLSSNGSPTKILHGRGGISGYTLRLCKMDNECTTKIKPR
Target sequence (P03951 388-625 limits assumed): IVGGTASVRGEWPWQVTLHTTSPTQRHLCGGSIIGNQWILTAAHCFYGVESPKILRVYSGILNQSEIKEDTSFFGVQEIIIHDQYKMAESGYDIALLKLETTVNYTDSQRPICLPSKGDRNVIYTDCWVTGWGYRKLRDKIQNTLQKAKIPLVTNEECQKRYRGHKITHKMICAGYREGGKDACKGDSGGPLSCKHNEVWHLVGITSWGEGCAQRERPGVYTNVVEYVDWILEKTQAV
hDAT+cocaine – changed hDAT dopamine uptake under cocaine IC80, either direction, primary screen, cocaine antagonist project, cell-based, LLC-PK1 hDAT, [14C]-dopamine uptake, MLSMR. Sodium-dependent dopamine transporter (Homo sapiens), Q01959. LLC-PK1 hDAT cells, [14C]-dopamine uptake with cocaine IC80; actives deviate in either direction. B-score at 10 µM. 1.3% of 110,000 active;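 active = Z score or B-score, a plate-position-corrected score, falls beyond the plate's 99.7% confidence bounds, in either direction; inactive = both scores lie inside the 99.7% bounds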
FXIIa mix inh – human factor XIIa inhibitors, primary screen, biochemical, pooled compound mixtures, fluorogenic substrate. purified FXIIa. inhibition, % at 5 µM. Coagulation factor XII (Homo sapiens), P00748. 0.2% of 62,000 active
D1 mod confirm – D1 receptor positive allosteric modulators, retest, confirmation, cell-based, HEK293 D1, CRE-luciferase, duplicate; AID 642, 2007; 88% of 2,200 active; luminescence at 10 µM; dopamine EC30 potentiation; active compounds read high; shares compounds with D1 mod;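 active = luminescence in either of two replicates above the same-plate mean plus 3 SD of the low-dose dopamine control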
D1 ag no DA – D1 receptor agonism without dopamine, confirmation, mechanism study for D1 allosteric modulator project, cell-based, HEK293 D1, CRE-luciferase, secondary assay 1; 0.8% of 1,900 active; luminescence, no dopamine; active compounds read high; AID 646, 2007; luminescence at 10 µM; shares compounds with D1 mod; in the data active = luminescence above about 3900
Isoprot counter – isoproterenol response counter-screen activity for D1 modulators; 63% of 2,200 active; AID 647; shares compounds with D1 mod; HEK293 D1 CRE-luciferase, isoproterenol EC30 counter-screen; calls only at 10 µM;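 active = luminescence in either replicate above plate mean of wells with a partly effective reference agonist dose plus 3 SD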;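 also: isoproterenol raises cAMP through native beta-adrenoceptor Gs so signal bypasses D1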
Numbers stand for hits; - = inactive; . = no result shown; + = active, no number. Rule as the data show it, unless noted: active = inhibition above about 20% (passing the limit was not always enough); inactive = the rest.

SMILES	M1 agonist	M1 antag	D1 mod	FXIa mix inh	hDAT+cocaine	FXIIa mix inh	D1 mod confirm	D1 ag no DA	Isoprot counter
O=C(NC1CCCC1)c1ccc(CS(=O)(=O)c2cccc(C(F)(F)F)c2)o1	-	-	-	-	-	-	.	.	.
O=C(Cn1c(=O)n(Cc2ccc3c(c2)OCO3)c(=O)c2ccccc21)N1CCCc2ccccc21	-	-	6	-	-	-	10984	-	+
CCC(=O)Nc1nonc1-c1nc2ccccc2n1Cc1ccccc1	-	-	3.3	-	-	-	13704	-	+
N#CC(C(=O)NCc1ccco1)c1nc2ccccc2nc1N1CCOCC1 (configuration not stated)	-	-	-	-	-	-	.	.	.
COc1cccc(N(C(=O)c2cccs2)c2nc3ccccc3s2)c1	-	-	7.6	-	-	-	7024	.	+
Cc1nc(NCc2ccco2)c2oc3ccccc3c2n1	-	-	6	-	.	-	11576	.	+
O=C1COc2ccc(C(=O)c3ccccc3)cc2CN1	-	-	4.7	-	3.4	-	5740	-	-
CCOC(=O)c1c(NS(C)(=O)=O)sc2c1CCC(C)C2 (configuration not stated)	-	-	9.2	-	-	-	13356	-	+
COc1ccc(C2CC(c3ccc(OC)cc3)n3nc(N)nc3N2)cc1 (configuration not stated)	-	-	-	-	-	-	.	.	.
O=c1[nH]c2ccc(Cl)cc2c(-c2ccccc2)c1SC(=S)N1CCOCC1	.	.	.	.	-	.	.	.	.
COc1ccc(-c2noc(CCC(N)=O)n2)cc1OC	-	-	3.6	-	-	-	13684	-	-
CC(=O)N1C(=O)C2(C(C#N)=C(N)Oc3n[nH]c(-c4ccccn4)c32)c2ccccc21 (configuration not stated)	-	-	-	-	.	-	.	.	.
COC(=O)CN1C(=O)C2(C(C#N)=C(N)Oc3ccccc32)C2=C1CC(C)(C)CC2=O (configuration not stated)	.	.	.	.	-	.	.	.	.
Cc1sc2ncnc(SC(C)C#N)c2c1C (configuration not stated)	-	-	4.9	-	-	-	-	-	-
c1cnc2c(SCc3ccc(-c4nnco4)cc3)cccc2c1	-	-	5.3	-	-	-	8332	.	+
CCCCn1c(NC(=O)CC)c(C#N)c2nc3ccccc3nc21	-	-	7.2	-	-	-	14868	-	+
CCCCCCn1c(SCC(=O)OC)nc2c1c(=O)[nH]c(=O)n2C	-	-	4.7	-	-	-	-	-	+
CCn1c(=O)c(C(=O)Nc2cccnc2)c(O)c2ccccc21	-	-	-	-	.	-	.	.	.
CCOC(=O)C1CCN(C(=O)CCCN2C(=O)c3ccccc3C2=O)CC1	-	-	-	-	-	-	.	.	.
COC(=O)CN(c1ccccn1)S(=O)(=O)c1ccccc1	-	-	5.2	-	-	-	-	-	-
Clc1ccc(CN2C3=NCCCN3c3ccccc32)cc1	-	-	-	-	.	-	.	.	.
O=C1NC(=O)[C@@H]2C3c4ccccc4C=CN3[C@H](C(=O)c3cccs3)[C@H]12 (some centres not stated)	-	-	-	-	-	-	.	.	.
COC(=O)c1c(NC(=O)c2ccco2)sc(C(=O)N2CCCC2)c1C	.	.	6.9	-	-	-	12140	.	+
COC(=O)CSc1nc2sc(C)c(C)c2c(=O)n1C	-	-	6.1	-	-	-	7584	-	+
Cc1nc2ccc(-n3ccc(=O)cc3)cc2s1	-	-	-	-	-	-	.	.	.
SMILES	M1 agonist	M1 antag	D1 mod	FXIa mix inh	hDAT+cocaine	FXIIa mix inh	D1 mod confirm	D1 ag no DA	Isoprot counter
CCn1c(COc2ccccc2)nnc1SCC(=O)c1cccc([N+](=O)[O-])c1	.	.	.	.	-	.	.	.	.
COc1nc(/C(N)=N/O)nc(N2CCCCC2)n1	-	-	13	-	-	-	24932	-	+
COc1ccc(CCN2CC(C#N)=C3c4cc(OC)c(OC)cc4CCN3C2)cc1OC	-	-	4.99	-	3.35	-	14004	-	+
COc1ccc(-c2noc(COc3ccccc3OC)n2)cc1OC	-	-	11	-	-	-	17132	-	+
Cc1ccc2c(c1)cc(CN(Cc1cccs1)C(=O)c1ccco1)c1nnnn12	-	-	.	-	-	-	.	.	.
Cc1cc(Nc2ccc(C)c(F)c2)n2ncnc2n1	-	-	3.29	-	-	-	-	-	-
COc1cccc(N=Nc2c(N)[nH]n3c(=O)cc(-c4ccccc4)nc23)c1	.	.	.	.	-	.	.	.	.
Cc1noc(C)c1CSc1ncnc2sc(C)c(C)c12	-	-	5.2	-	-	-	10232	-	+
COc1cc2c(cc1OC)C(C)N(C(=O)c1cc3ccccc3o1)CC2 (configuration not stated)	-	-	15	-	-	-	16968	-	+
CCOc1ccc(CC(=O)C2C(=O)CCCC2=O)cc1OCC	-	-	4.28	-	-	-	10588	-	+
CCOC(=O)c1sc(NC(=O)CSc2nnc(C)s2)c(C(=O)OCC)c1C	-	-	6.1	-	-	-	25484	-	+
CSc1nnc2c3ccccc3n(Cc3ccccc3)c2n1	-	-	10	-	-	-	15672	-	+
COc1ccc(/C=N/n2c(SC)nnc2-c2ccccc2)cc1C	-	-	16	-	-	-	23520	-	+
CCOC(=O)c1c(N)sc2c1CCC(C)C2 (configuration not stated)	-	-	-	-	-	-	.	.	.
COc1ccc(-c2noc(-c3ccco3)n2)cc1OC	-	-	5.2	-	-	-	18728	-	-
CC(=O)c1c(C)[nH]c(C(=O)OC2CCOC2=O)c1C (configuration not stated)	-	-	.	-	-	-	.	.	.
O=C(CN1CCN(S(=O)(=O)c2ccc3ccccc3c2)CC1)N1CCc2ccccc2C1	.	.	.	.	-	.	.	.	.
